Experimental data: ChEMBL document CHEMBL1961873, “Compounds: GSK PKIS; Assays: Nanosyn kinase panel” (2012)

Tests used:
[1] = target: Protein kinase C gamma type (Homo sapiens) (UniProt P05129); settings: at 1 µM;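 note: each value is an averaged percent inhibition of the enzyme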
[2] = target: T1, Protein kinase C iota type (Homo sapiens) (UniProt P41743); settings: at 0.1 µM
T1 sequence (whole entry): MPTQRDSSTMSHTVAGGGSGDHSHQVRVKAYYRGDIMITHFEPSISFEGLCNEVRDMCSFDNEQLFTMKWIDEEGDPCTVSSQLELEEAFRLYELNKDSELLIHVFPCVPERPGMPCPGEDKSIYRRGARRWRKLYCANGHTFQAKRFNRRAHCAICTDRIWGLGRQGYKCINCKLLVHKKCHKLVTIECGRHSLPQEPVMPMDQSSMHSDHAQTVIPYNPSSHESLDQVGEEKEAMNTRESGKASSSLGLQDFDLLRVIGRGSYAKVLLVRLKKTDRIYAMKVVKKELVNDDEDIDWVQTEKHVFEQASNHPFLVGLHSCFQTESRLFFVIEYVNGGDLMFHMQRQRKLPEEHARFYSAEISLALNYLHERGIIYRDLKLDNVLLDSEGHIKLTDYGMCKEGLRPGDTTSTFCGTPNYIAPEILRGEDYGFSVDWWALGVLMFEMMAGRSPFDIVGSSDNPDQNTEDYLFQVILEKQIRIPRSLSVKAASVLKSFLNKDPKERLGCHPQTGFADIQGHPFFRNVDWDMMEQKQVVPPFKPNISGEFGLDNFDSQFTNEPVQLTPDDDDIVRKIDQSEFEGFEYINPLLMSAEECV

[3] = target: T1, Protein kinase C iota type (Homo sapiens); settings: at 1 µM
[4] = target: Protein kinase C theta type (Homo sapiens) (UniProt Q04759); settings: at 0.1 µM
Chain of Protein kinase C theta type (Homo sapiens) (Q04759 whole entry, looked up): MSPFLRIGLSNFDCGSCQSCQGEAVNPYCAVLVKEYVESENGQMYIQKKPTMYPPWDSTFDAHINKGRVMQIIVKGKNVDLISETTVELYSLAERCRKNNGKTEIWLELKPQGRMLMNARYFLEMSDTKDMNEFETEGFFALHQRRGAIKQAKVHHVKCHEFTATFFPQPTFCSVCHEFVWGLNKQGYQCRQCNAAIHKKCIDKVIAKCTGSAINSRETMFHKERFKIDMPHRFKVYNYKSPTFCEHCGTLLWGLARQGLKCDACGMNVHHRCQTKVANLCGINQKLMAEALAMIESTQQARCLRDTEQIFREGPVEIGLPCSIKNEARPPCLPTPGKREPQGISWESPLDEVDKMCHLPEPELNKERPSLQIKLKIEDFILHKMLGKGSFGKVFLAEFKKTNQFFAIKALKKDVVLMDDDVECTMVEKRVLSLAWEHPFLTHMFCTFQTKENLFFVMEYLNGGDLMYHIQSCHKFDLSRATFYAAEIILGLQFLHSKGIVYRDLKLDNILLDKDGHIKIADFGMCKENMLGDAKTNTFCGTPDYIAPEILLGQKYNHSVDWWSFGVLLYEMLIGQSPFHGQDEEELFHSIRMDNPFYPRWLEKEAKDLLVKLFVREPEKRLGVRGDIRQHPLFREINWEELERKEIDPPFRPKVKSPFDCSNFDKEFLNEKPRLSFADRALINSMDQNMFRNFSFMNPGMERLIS

[5] = target: Protein kinase C theta type (Homo sapiens) (UniProt Q04759); settings: at 1 µM
[6] = target: Protein kinase C beta type (Homo sapiens) (UniProt P05771); settings: at 0.1 µM
Chain of Protein kinase C beta type (Homo sapiens) (P05771 2-671 limits assumed): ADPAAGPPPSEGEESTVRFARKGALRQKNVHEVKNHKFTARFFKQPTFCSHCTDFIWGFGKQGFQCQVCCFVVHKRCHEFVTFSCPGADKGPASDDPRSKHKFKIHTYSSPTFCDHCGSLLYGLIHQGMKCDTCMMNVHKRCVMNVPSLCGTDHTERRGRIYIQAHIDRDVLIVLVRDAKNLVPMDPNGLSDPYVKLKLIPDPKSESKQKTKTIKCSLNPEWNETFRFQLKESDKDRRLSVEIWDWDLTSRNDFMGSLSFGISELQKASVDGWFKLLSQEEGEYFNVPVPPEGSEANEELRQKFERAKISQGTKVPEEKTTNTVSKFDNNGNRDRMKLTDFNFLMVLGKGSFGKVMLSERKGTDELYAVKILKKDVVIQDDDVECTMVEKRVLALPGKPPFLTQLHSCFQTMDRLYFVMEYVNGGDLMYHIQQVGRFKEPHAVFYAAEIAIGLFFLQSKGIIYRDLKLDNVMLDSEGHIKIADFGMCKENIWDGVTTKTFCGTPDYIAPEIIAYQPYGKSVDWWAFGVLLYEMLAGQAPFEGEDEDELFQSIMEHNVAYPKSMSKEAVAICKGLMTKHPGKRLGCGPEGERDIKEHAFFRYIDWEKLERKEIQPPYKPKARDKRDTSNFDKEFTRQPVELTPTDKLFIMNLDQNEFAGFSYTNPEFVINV

[7] = target: Protein kinase C beta type (Homo sapiens) (UniProt P05771); settings: at 1 µM
[8] = target: T2, Serine/threonine-protein kinase D1 (Homo sapiens) (UniProt Q15139); settings: at 0.1 µM
T2 sequence (whole entry): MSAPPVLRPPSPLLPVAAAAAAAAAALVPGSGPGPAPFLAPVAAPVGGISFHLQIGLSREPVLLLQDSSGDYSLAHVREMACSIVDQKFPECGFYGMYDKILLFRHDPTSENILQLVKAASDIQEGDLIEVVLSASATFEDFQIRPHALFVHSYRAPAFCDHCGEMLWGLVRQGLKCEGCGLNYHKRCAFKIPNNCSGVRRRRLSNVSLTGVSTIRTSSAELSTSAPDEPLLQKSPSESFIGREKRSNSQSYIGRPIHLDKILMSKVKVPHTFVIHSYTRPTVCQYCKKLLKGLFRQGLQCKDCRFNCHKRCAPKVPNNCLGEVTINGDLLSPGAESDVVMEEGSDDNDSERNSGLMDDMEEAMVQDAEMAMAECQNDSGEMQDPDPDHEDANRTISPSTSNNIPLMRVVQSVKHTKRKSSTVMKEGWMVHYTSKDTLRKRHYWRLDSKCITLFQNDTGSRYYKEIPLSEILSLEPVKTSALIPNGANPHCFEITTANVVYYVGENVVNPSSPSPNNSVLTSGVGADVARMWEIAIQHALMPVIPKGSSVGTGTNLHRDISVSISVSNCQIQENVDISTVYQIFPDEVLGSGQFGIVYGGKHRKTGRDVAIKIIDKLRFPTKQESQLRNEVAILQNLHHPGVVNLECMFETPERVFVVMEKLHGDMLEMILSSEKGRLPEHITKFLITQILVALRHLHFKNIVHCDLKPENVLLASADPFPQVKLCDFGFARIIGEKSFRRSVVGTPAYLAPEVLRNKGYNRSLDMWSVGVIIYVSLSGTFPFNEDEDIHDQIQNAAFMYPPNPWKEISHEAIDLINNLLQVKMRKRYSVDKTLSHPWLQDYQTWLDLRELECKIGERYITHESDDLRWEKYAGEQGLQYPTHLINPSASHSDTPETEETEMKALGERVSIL

[9] = target: T2, Serine/threonine-protein kinase D1 (Homo sapiens); settings: at 1 µM
[10] = target: T3, Serine/threonine-protein kinase D2 (Homo sapiens) (UniProt Q9BZL6); settings: at 0.1 µM
T3 sequence (whole entry): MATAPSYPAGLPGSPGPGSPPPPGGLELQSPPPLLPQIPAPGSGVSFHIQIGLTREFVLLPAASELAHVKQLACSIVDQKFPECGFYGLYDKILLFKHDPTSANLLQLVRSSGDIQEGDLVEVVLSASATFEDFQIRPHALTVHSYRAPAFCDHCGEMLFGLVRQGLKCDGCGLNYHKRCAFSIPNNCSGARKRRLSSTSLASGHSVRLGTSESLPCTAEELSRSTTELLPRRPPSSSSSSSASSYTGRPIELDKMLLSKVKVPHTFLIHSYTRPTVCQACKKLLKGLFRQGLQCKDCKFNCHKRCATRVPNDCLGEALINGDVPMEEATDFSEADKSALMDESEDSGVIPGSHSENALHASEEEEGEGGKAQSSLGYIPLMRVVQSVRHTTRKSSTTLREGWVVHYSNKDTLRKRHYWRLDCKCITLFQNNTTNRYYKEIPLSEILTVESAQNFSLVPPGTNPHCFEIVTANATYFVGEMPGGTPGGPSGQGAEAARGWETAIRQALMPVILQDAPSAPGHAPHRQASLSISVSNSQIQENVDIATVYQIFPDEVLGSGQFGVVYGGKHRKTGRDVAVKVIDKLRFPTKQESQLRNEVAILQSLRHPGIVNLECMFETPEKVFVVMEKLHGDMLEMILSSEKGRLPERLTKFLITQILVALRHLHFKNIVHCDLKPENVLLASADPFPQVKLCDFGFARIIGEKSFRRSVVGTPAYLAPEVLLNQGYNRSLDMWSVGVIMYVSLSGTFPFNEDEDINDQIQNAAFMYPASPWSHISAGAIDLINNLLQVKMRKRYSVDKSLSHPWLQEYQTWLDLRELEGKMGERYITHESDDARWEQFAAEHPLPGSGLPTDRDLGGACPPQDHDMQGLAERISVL

[11] = target: T3, Serine/threonine-protein kinase D2 (Homo sapiens); settings: at 1 µM
[12] = target: T4, Serine/threonine-protein kinase D3 (Homo sapiens) (UniProt O94806); settings: at 0.1 µM
T4 sequence (whole entry): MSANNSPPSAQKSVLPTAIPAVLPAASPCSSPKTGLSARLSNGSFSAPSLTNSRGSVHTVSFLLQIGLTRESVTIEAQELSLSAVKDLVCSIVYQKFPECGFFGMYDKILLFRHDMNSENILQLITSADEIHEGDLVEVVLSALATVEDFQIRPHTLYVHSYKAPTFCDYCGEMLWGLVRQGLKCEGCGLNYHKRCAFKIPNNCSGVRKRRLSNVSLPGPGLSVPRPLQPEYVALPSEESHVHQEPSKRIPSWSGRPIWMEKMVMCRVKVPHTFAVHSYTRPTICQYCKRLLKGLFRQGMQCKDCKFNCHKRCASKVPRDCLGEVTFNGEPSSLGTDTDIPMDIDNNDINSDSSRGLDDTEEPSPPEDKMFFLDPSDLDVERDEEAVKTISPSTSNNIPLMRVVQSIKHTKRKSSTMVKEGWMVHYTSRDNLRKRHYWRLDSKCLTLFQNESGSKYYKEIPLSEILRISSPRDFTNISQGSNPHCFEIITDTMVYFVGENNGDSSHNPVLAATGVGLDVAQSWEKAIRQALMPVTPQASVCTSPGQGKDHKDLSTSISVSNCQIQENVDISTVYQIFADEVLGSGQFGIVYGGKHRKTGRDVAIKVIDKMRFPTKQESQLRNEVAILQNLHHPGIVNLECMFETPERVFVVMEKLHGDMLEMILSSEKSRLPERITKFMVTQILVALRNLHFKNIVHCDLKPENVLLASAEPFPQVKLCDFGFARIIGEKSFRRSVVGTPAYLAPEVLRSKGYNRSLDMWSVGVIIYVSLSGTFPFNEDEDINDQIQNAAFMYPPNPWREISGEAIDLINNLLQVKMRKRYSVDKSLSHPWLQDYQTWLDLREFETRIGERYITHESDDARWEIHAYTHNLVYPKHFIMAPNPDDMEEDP

[13] = target: T4, Serine/threonine-protein kinase D3 (Homo sapiens); settings: at 1 µM
[14] = target: T5, cGMP-dependent protein kinase 1 (Homo sapiens) (UniProt Q13976); settings: at 0.1 µM
T5 sequence (whole entry): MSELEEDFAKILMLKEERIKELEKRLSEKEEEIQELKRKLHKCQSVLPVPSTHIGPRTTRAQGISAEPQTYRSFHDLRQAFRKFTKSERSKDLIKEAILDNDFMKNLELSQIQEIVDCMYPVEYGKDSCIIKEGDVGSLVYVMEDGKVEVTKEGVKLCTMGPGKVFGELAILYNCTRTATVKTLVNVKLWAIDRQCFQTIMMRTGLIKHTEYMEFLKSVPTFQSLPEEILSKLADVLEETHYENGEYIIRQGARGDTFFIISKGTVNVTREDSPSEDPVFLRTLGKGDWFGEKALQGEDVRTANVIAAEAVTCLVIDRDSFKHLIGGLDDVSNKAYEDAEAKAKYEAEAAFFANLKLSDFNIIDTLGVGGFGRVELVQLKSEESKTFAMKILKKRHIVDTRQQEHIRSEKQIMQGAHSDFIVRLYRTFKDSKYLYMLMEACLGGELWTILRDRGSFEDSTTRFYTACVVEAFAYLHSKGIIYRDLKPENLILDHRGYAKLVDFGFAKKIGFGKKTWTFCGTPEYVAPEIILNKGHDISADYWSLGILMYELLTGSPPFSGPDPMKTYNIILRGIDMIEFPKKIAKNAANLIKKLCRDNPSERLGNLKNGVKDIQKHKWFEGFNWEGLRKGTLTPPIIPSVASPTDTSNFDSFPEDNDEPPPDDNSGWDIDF

[15] = target: T5, cGMP-dependent protein kinase 1 (Homo sapiens); settings: at 1 µM
[16] = target: T6, cGMP-dependent protein kinase 2 (Homo sapiens) (UniProt Q13237); settings: at 0.1 µM
T6 sequence (whole entry): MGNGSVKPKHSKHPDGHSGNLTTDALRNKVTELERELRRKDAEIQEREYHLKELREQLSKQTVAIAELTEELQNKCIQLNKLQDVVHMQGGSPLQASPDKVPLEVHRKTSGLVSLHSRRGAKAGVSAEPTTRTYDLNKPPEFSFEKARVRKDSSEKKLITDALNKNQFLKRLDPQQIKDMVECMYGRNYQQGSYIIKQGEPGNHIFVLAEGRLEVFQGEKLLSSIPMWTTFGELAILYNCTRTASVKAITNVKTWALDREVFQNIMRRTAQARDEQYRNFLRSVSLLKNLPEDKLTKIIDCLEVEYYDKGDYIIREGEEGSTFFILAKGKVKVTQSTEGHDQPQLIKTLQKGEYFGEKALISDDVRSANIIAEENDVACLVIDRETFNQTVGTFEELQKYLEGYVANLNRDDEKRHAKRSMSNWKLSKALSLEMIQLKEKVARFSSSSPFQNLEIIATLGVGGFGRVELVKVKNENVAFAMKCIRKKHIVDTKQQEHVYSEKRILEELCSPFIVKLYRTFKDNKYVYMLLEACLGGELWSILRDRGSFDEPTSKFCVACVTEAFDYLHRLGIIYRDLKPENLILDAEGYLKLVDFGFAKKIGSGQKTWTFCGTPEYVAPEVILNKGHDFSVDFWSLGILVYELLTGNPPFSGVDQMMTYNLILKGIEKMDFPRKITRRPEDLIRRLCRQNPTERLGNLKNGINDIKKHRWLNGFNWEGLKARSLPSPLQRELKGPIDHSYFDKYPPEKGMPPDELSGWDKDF

[17] = target: T6, cGMP-dependent protein kinase 2 (Homo sapiens); settings: at 1 µM
[18] = target: T7, cAMP-dependent protein kinase catalytic subunit PRKX (Homo sapiens) (UniProt P51817); settings: at 0.1 µM
T7 sequence (whole entry): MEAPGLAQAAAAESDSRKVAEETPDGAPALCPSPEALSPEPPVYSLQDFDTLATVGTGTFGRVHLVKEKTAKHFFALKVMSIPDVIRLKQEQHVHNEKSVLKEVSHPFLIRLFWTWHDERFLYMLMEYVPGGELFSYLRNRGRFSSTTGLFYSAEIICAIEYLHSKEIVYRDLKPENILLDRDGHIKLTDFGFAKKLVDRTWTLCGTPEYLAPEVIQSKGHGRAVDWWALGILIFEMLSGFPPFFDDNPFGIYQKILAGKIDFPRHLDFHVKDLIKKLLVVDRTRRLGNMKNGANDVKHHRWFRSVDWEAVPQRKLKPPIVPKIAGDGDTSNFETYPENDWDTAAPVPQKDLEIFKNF

[19] = target: T7, cAMP-dependent protein kinase catalytic subunit PRKX (Homo sapiens); settings: at 1 µM
[20] = target: Rho-associated protein kinase 1 (Homo sapiens) (UniProt Q13464); settings: at 0.1 µM;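 note: values are mean percent inhibition of ROCK1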
Chain of Rho-associated protein kinase 1 (Homo sapiens) (Q13464 2-1354 limits assumed): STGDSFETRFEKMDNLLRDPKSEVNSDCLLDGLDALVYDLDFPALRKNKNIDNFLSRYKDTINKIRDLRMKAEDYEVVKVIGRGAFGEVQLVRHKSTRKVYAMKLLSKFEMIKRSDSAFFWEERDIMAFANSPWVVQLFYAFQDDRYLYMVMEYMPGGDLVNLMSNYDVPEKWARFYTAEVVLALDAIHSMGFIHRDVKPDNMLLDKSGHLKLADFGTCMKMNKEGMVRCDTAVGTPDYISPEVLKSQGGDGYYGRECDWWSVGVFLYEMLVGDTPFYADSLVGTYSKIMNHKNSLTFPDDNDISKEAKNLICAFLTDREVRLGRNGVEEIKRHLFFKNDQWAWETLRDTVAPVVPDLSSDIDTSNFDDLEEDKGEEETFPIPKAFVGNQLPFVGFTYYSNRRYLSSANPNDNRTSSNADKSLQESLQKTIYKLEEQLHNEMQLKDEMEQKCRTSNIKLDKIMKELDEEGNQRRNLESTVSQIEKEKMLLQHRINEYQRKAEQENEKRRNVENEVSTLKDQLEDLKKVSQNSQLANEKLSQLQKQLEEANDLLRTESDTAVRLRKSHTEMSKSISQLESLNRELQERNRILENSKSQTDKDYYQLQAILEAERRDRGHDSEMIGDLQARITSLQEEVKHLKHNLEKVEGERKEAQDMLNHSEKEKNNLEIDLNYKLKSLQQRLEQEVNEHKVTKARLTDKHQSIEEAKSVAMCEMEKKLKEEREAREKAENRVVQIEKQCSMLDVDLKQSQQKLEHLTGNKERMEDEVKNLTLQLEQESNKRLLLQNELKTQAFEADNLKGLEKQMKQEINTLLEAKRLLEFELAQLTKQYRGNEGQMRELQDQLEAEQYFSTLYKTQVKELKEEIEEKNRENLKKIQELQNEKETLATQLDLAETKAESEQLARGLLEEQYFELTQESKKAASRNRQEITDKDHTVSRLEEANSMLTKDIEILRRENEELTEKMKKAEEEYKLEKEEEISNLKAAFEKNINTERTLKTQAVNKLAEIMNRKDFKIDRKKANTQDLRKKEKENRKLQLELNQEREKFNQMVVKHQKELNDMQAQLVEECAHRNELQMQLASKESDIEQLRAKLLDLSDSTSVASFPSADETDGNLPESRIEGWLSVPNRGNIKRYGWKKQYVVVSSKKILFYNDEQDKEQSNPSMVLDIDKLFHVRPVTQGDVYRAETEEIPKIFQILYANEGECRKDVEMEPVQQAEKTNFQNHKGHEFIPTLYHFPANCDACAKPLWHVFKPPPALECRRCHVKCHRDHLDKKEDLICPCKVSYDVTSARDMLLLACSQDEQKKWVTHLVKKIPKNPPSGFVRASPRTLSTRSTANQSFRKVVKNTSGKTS

SMILES | inhibition [1] [%] | inhibition [2] [%] | inhibition [3] [%] | inhibition [4] [%] | inhibition [5] [%] | inhibition [6] [%] | inhibition [7] [%] | inhibition [8] [%] | inhibition [9] [%] | inhibition [10] [%] | inhibition [11] [%] | inhibition [12] [%] | inhibition [13] [%] | inhibition [14] [%] | inhibition [15] [%] | inhibition [16] [%] | inhibition [17] [%] | inhibition [18] [%] | inhibition [19] [%] | inhibition [20] [%]
CC(C)c1ccc(Nc2nccc(-c3cnn4ncccc34)n2)cc1 | 5.49 | 0.41 | -0.49 | 0.56 | 2.84 | 0.59 | 1.47 | 2.12 | 15.9 | 1.32 | 15.6 | 2.22 | 15.6 | 0.59 | 4.3 | 1.01 | 3.05 | 0.91 | 1.43 | 0.36
Cc1ccc(O)cc1Nc1ccnc2ccc(S(C)(=O)=O)cc12 | 4.87 | 3.04 | 1.3 | 3.39 | 7.6 | 2.21 | 4.59 | 5.19 | 24.7 | 7.07 | 33.2 | 6.86 | 22.7 | 2.84 | 4.22 | 1.71 | 4.03 | 2.75 | 4.14 | 1.34
